Measurements as given in PubChem BioAssay (EPA / NIEHS).
Where a structure was tested more than once in an assay, its records may differ in their call. Active and inactive are the calls of the source. The calls were made as follows: active = hit-call score of the fitted dose curve at least 0.9, where 1 is the maximum; inactive = score below 0.9.

Test: BSK_4H_Eotaxin3: BioMAP Diversity Plus: 4H Assay for Eotaxin 3 Biomarker Activity (AID 2283000);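 as to outcome: CCL26 protein level quantified by ELISA in parallel with SRB cytotoxicity check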
Settings: primary human endothelial cells (HUVEC); actives raise or lower the signal
Method in brief: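 Eotaxin-3 (CCL26) levels were measured by ELISA in HUVEC primary cultures 24 h post-dosing. Gain or loss of signal was fitted in both directions, with DMSO serving as baseline and negative control.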
For `COc1cc(Cl)c(OC)cc1N`, the outcome was “inactive”.
With `C=CC(C)(O)CCC=C(C)C` (stereo unspecified) the AC50 was 0.149 µM (active) and the outcome was “inactive”.
In the case of `IC(I)I`, the outcome is reported as “inactive”.
In the case of `CC1(C)C2=CCCC(C)(C)[C@]23CC[C@H]1C3`, the AC50 is reported as 27.3 µM (active).
For `CC(C=O)Cc1ccc(C(C)(C)C)cc1` (stereo unspecified), the AC50 was 36 µM (active).
